Data from PubChem BioAssay AID1452 (National Center for Advancing Translational Sciences (NCATS), 2008).
In all, about 150,000 compounds went through this assay and about 190 (0.13%) were called active. A call without a number means that no potency is given here. Another 2% or so got no clear call; they are omitted. Many of the other results were omitted from the sample, so actives are more common in it than they were. A number with no mark means an inactive call. The call rests on the fitted dose curve; in most records, active means well fitted inhibition curve with a large enough effect; inconclusive means small, poorly fitted or top-dose-only effect; inactive means flat fitted curve, though single readings scatter.
Further: nearly all actives have a fitted effect of over 55% in size.
Potency means the concentration at half of the fitted maximal effect.

These compounds were tested against Polyunsaturated fatty acid lipoxygenase ALOX12 (Homo sapiens) (UniProt P18054) (assay: qHTS Assay for Inhibitors of 12-hLO (12-human lipoxygenase)). Conditions: purified 12-hLO, xylenol orange hydroperoxide absorbance; series mostly up to 57.1 µM.
Sequence of Polyunsaturated fatty acid lipoxygenase ALOX12 (Homo sapiens) (P18054 whole entry, looked up): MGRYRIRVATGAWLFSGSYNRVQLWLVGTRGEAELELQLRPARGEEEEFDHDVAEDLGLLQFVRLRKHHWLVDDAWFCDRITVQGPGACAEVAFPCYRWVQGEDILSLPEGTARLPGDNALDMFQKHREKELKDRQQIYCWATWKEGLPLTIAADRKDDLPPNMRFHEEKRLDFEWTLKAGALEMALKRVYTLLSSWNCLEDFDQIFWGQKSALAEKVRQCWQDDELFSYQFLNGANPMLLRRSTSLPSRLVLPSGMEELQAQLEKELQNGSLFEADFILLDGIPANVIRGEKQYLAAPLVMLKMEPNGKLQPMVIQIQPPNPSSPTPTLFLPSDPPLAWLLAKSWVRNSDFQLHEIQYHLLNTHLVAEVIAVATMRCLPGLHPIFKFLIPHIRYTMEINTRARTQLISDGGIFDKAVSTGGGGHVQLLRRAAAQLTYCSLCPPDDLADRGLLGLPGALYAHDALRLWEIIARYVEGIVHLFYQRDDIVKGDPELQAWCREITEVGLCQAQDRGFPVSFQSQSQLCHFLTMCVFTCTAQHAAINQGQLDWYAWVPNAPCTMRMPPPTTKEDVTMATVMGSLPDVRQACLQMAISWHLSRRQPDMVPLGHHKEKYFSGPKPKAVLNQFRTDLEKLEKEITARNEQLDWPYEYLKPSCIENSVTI
Excerpt: Assay Provider: Holman, T.R., University of California, Santa Cruz Screening Center PI: Austin, C.P. Screening Center: NIH Chemical Genomics Center [NCGC] Human lipoxygenase 12hLO is a member of the closely related lipoxygenase family of enzymes which catalyze the site-specific oxidation of arachidonic acid to various hormone precursor molecules and as such is a candidate for drug development in a variety of disease areas, such as cancer and inflammation. Inhibition of 12hLO activity was screened by utilizing arachidonic acid as a substrate. The extent of hydroperoxide product formation was measured by a secondary chromogenic reaction in which xylenol orange (XO, Sigma-Aldrich, cat. number 39,818-7) reacts with the ferric ions produced from the reaction between the hydroperoxide and ferrous ions. The Fe(III)-XO complex is characterized with red-shifted absorbance at 560 nm. A purified preparation of human 12hLO was supplied by Professor Ted Holman, University of California, Santa Cruz.
Assay Protocol: Buffer: 25 mM Hepes pH 7.0, 0.01% Triton X-100. Reagents/Controls: Buffer in columns 3 and 4 as negative control (no enzyme). Substrate solution: 40 uM arachidonic acid (Sigma-Aldrich, St. Louis, MO) final concentration dispensed throughout the plate. Enzyme: 150 nM 12hLO final concentration in columns 1, 2, 5-48. Column 1 is neutral (100% activity). Column 2 contained pin-transferred titration of NDGA (nordihidroguaiaretic acid, Sigma-Aldrich, N 5023, top concentration 20 mM in DMSO, then 1:3 dilution in duplicate). (Dilution factor: 23 nL into 4 uL.) Chromogenic detection reagent (divalent iron/xylenol orange, Fe-XO): 200 uM xylenol orange plus 300 uM ferrous ammonium sulfate prepared freshly in 50 mM sulfuric acid. Assay Steps: Three uL of enzyme were dispensed to 1536-well Greiner black clear bottom plates. Compounds and controls (23 nL) were transferred via Kalypsys PinTool. The plates were incubated for 15 min at room temperature, and then 1 uL of substrate solution was added to start the reaction. After room temperature incubation for 30 minutes, 4 uL of Fe-XO solution was added to each well and the plates were incubated for 30 min. The absorbance at 405 and 573 nm were measured using ViewLux (Perkin-Elmer) High-throughput CCD imager and absorbance protocol settings. The 573-to-405 absorbance ratio was used to compute reaction progress.
`Cc1cc(N2CCOCC2)nc(-c2ccc(Br)cc2)n1` was tested, and the activity change, negative = inhibition was “inactive”.
`COc1ccc([N+](=O)[O-])cc1NC(=O)C(C)OC(=O)C1c2ccccc2Oc2ccccc21` (centres undefined) was tested, and the activity change, negative = inhibition was “inactive”.
`COc1ccc(-c2c(C)cc3oc(=O)cc(-c4ccccc4)c3c2C)cc1OC` gave an activity change, negative = inhibition of -1.07% [at 0.00818 µM].
For `Cc1cc2oc(=O)cc(-c3ccccc3)c2c(C)c1/C=C/c1ccc(F)cc1`, the activity change, negative = inhibition was -3.71% [at 0.00818 µM].
For `NC(=O)C[C@@H]1NC(=O)CNC(=O)c2cc([N+](=O)[O-])cc(I)c2NCCC(C(N)=O)NC1=O` (some centres undefined), the activity change, negative = inhibition was “inactive”.
In the case of `C=CCn1c2ccccc2c2nnc(SCc3[nH]c(=O)[nH]c3C(=O)CCCCC(=O)OCC)nc21`, the activity change, negative = inhibition is reported as “inactive”.
In the case of `O=C1OCCN1C(=O)[C@H]1[C@H](c2ccc(F)cc2)C(c2ccccc2)=NN1c1ccc(Br)cc1`, the activity change, negative = inhibition is reported as -8.73% [at 0.00818 µM].
`COc1ccc(CCC(=O)OCC(=O)Nc2ccc(C)c(S(=O)(=O)N(C)C)c2)cc1` was tested, and the activity change, negative = inhibition was “inactive”.
For `CC(=O)CC(c1ccccc1)C1C(=O)Oc2ccccc2C1=O` (centres undefined), the activity change, negative = inhibition was -0.392% [at 0.00818 µM].
`CCOc1cc(/C=N/NC(=O)OC)ccc1OCCSc1ccc(Cl)cc1` was tested, and the activity change, negative = inhibition was “inactive”.
With `CCCCC/C=C\C/C=C\CCCCCCCCCC(=O)NCC(=O)O` the activity change, negative = inhibition was “inactive”.
In the case of `COc1ccc(CCNC(=O)COC(=O)C2CCCCC2)cc1`, the activity change, negative = inhibition is reported as “inactive”.
`CC/C=C\C/C=C\C/C=C\C/C=C\C/C=C\C/C=C\CCC(=O)NC(C)C(=O)O` (centres undefined) was tested, and the activity change, negative = inhibition was “inactive”.
`C[C@H]1Cc2c(-c3ccccc3)nc3c(c2CO1)CN(S(=O)(=O)c1ccc(Cl)c2nonc12)CC3` gave an activity change, negative = inhibition of -3.11% [at 11.4 µM].
`C=CCN(c1ccc(C(=O)Nc2cc(C)cc(C)c2)cc1)S(C)(=O)=O` was tested, and the activity change, negative = inhibition was “inactive”.
For `COc1ccc(-n2c(C)cc(C(=O)COC(=O)c3cc(OC)c(OC)cc3NC(=O)c3cccs3)c2C)cc1`, the activity change, negative = inhibition was “inactive”.
Compound `Cc1cccc([C@H]2[C@@H]3C=CC[C@@H](C)[C@@H]3C(=O)N2Cc2ccccc2)c1` has an activity change, negative = inhibition of -6.11% [at 0.00818 µM].
In the case of `COc1ccc(-c2cc(C(F)(F)F)nc(SCC(=O)Nc3ccc4c(c3)OCO4)n2)cc1OC`, the activity change, negative = inhibition is reported as “inactive”.
For `COc1ccc(-c2nc3c(c4c2C[C@H](c2ccccc2)OC4)CN(S(=O)(=O)c2c(C)noc2C)CC3)c(C)c1`, the activity change, negative = inhibition was 1.37% [at 11.4 µM].
In the case of `CCCCC/C=C\C[C@H](O)/C=C/C=C/C=C/[C@@H](O)CCCC(=O)O`, the activity change, negative = inhibition is reported as “inactive”.
In the case of `Cc1ccc(S(=O)(=O)Nc2nc(C)cc(N/N=C/c3ccc(O)cc3)n2)cc1`, the activity change, negative = inhibition is reported as “inactive”.
`CC(=O)c1ccc2c(ccc3ccccc32)c1` was tested, and the activity change, negative = inhibition was “inactive”.
In the case of `O=C(O)CC(Cc1ccccc1)C(=O)Nc1ccc([N+](=O)[O-])cc1` (centres undefined), the activity change, negative = inhibition is reported as “inactive”.
`Cc1ccccc1-c1ccc(C(=O)O)s1` showed an activity change, negative = inhibition of 1.22% [at 0.00818 µM].
For `COc1ccc(Cl)cc1NC(=O)CNc1ccccc1F`, the activity change, negative = inhibition was “inactive”.
`COc1cc(NC(=O)COC(=O)CSc2ccc3ccccc3c2)c(C)cc1[N+](=O)[O-]` was tested, and the activity change, negative = inhibition was “inactive”.
In the case of `COc1cc(NC(=S)NCCSc2ccc(C)cc2)cc(OC)c1`, the Potency is reported as 20 µM (active).
In the case of `CCCCC/C=C\C/C=C\C/C=C\CCCCC(=O)NCC(=O)O`, the activity change, negative = inhibition is reported as “inactive”.
For `CCOC(=O)C1=C(C)c2ccccc2OC1C(=O)OCC` (centres undefined), the activity change, negative = inhibition was 1.63% [at 0.00818 µM].
For `COCOc1cc(OC)ccc1C(=O)/C=C/c1ccc([N+](=O)[O-])cc1`, the activity change, negative = inhibition was “inactive”.
In the case of `NC(=O)c1ccccc1N=Cc1ccc2ccccc2c1`, the activity change, negative = inhibition is reported as “inactive”.
With `CC(=O)c1c(N2CCN(c3ccc(F)cc3)CC2)nc(=S)n(-c2ccccc2)c1C` the activity change, negative = inhibition was “inactive”.
`CCN(/N=C/c1ccccc1)c1cc(=O)n(C)c(=O)[nH]1` was tested, and the activity change, negative = inhibition was “inactive”.
For `COc1cc(CCC(=O)OCC(=O)Nc2cccc(S(N)(=O)=O)c2)cc(OC)c1OC`, the activity change, negative = inhibition was “inactive”.
In the case of `CC(Nc1oc(-c2ccccc2)nc1-c1ccccc1)c1ccccc1` (centres undefined), the activity change, negative = inhibition is reported as “inactive”.
In the case of `Cc1cccc(N2CCN(C(=O)/C=C/c3ccco3)CC2)c1C`, the activity change, negative = inhibition is reported as “inactive”.
In the case of `C=CC1=C2C=C(C3CC3)N(C(CO)CO)C=C2C(=O)C(C)(OC(=O)c2ccco2)C1=O` (centres undefined), the activity change, negative = inhibition is reported as 3.57% [at 11.4 µM].
In the case of `CCCN=C1NC(=O)C(CC(=O)NCCc2ccc(OC)c(OC)c2)S1` (centres undefined), the activity change, negative = inhibition is reported as “inactive”.
With `Cn1nccc1CNC(=O)c1ccnn1C` the activity change, negative = inhibition was “inactive”.
For `Cc1ccc(C2=NN(C(=O)CSc3nc(N)cc(N)n3)C(c3ccco3)C2)cc1` (centres undefined), the activity change, negative = inhibition was “inactive”.
In the case of `Cc1cc(C)cc(OCC(=O)NNC(=O)CCN2C(=O)c3ccccc3C2=O)c1`, the activity change, negative = inhibition is reported as “inactive”.
For `COCC(C)n1c(C)cc(C(=O)CSc2cc(C)c3ccccc3n2)c1C` (centres undefined), the activity change, negative = inhibition was “inactive”.
With `N#C/C=C\Oc1ccc(Cl)cc1N` the Potency was 22.4 µM (active).
In the case of `COC(=O)c1c(NC(=O)CN2C(=O)NC(CCc3ccccc3)C2=O)sc2c1CCCCC2` (centres undefined), the activity change, negative = inhibition is reported as “inactive”.
